DUSP3 inh = VHR1 phosphatase inhibitors, primary screen, biochemical, absorbance, uHTS; 0.52% of 290,000 active; inhibition, % at 13.3 µM; AID 1654, 2009; recombinant VHR phosphatase, pNPP absorbance; Dual specificity protein phosphatase 3 (Homo sapiens), P51452; in the data active = inhibition above about 50%
Target sequence (P51452 whole entry, looked up): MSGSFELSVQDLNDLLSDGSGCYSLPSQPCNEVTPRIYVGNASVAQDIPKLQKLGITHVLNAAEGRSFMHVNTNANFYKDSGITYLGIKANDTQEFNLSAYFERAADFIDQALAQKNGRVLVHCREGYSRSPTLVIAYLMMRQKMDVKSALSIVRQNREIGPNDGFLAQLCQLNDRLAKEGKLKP
MazEF act = activators of E. coli MazEF toxin-antitoxin RNase, primary screen, biochemical, fluorescence, uHTS | Endoribonuclease toxin MazF (Escherichia coli (strain K12)), P0AE70 | FAM/BHQ RNA-DNA oligo cleavage fluorescence, 5 h | activation, % at 20 µM | 0.32% of 350,000 active; in the data active = activation above about 50%
Target sequence (P0AE70 whole entry, looked up): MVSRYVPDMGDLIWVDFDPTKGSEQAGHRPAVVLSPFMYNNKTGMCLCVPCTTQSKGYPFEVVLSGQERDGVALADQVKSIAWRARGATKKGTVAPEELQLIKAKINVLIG
Anthrax LF prot = Bacillus anthracis LF protease inhibitors, primary screen, biochemical, multiplex microsphere, MLPCN library | Lethal factor (Bacillus anthracis), P15917 | multiplex microsphere protease cleavage assay | inhibition, % at 10 µM | 0.12% of 360,000 active | AID 588501, 2011; also: plate controls were buffer without enzyme for full effect and enzyme alone for no effect
Autofluor counter = counter-screen for toxin protease inhibitors: compound fluorescence; compound autofluorescence counterscreen, microsphere flow cytometry; stronger effect = higher value; fluorescence intensity (no concentration beside the values); 3.1% of 360,000 active; in the data active = fluorescence intensity above about 16000; inconclusive = no clear call, values can overlap the other calls
BoNT-A LC inh2 = BoNT/A light chain protease inhibitors, primary screen, biochemical, flow cytometry, MLPCN library | Botulinum neurotoxin type A light chain protease (Clostridium botulinum A str. ATCC 3502) | multiplex microsphere protease substrate cleavage | inhibition, % at 10 µM | 0.17% of 360,000 active; also: plate controls were buffer without enzyme for full effect and enzyme alone for no effect
BoNT F protease = BoNT/F light chain protease inhibitors, primary screen, biochemical, flow cytometry, MLPCN library | inhibition, % at 10 µM | Botulinum neurotoxin type F light chain protease (Clostridium botulinum) | Multiplex microsphere protease cleavage assay | 0.22% of 360,000 active; in the data active = inhibition above about 35%, passing the limit was not always enough; inconclusive = no clear call, values can overlap the other calls; also: plate controls were buffer without enzyme for full effect and enzyme alone for no effect
Active calls of the source: *; u = inconclusive; x = no result given. Most compounds without a hit are left out; they make up all but 4% or so of the library. Rule as the data show it, unless noted: active = inhibition above about 30%; inconclusive = no clear call, values can overlap the other calls; inactive = below that.

SMILES | DUSP3 inh | MazEF act | Anthrax LF prot | Autofluor counter | BoNT-A LC inh2 | BoNT F protease
Cc1nc(Nc2ccncc2)c2oc3ccccc3c2n1 | 33 | 5 | 0 | 7268 | 1 | 11
COc1cccc2c1OCC/C2=N\NC(=O)COc1ccc(C)cc1 | -14 | -5 | 0 | 2126 | 1 | -2
CCC(C)c1ccc(NC(=O)C2CCCN(c3ncccn3)C2)cc1 (stereo not drawn) | 1 | -20 | -8 | 8435 | 0 | 7
CCN(C(=O)CSc1ccccn1)C1CCCCC1 | x | 5 | 0 | 4073 | 0 | 3
CC(C(=O)c1ccc(Br)cc1)[n+]1cccc2ccccc21 (stereo not drawn) | 8 | -66 | -8 | 16961* | -4 | u
COc1ccc(C(=O)CN2C(=O)NC3(CCCCCC3)C2=O)c(OC)c1 | x | 6 | -4 | 5824 | -3 | -7
COc1ccc(/C(N)=N/OC(=O)Cc2ccccc2OC)cc1 | 32 | -7 | -4 | 21398* | -2 | -5
Cc1[nH]nc(N=CC2=C(O)CC(c3ccco3)CC2=O)c1-c1ccc(Cl)cc1 (stereo not drawn) | 22 | -11 | -1 | 23437* | -3 | -4
COc1ccc2c(=O)cc(-c3ccccc3F)oc2c1 | 6 | 7 | 2 | 3780 | 5 | 46*
Cc1ccc(C(=O)NCCc2ccccc2)cc1 | 28 | 4 | -5 | 3717 | -1 | 6
O=C(CN(C(=O)Cn1nnc(-c2ccc(F)cc2)n1)c1ccc(F)c(Cl)c1)NCC1CCCO1 (stereo not drawn) | 8 | -4 | -1 | 2166 | 0 | 0
CCOCCC(=O)Nc1cc(Cl)ccc1OC | -42 | 3 | -2 | 22752* | 1 | 1
CCOc1ccc(NC(=S)Nc2cc(-c3ccccc3)[nH]n2)cc1 | 25 | 7 | -4 | 19137* | 1 | -1
S=c1nc(-c2ccc(Cl)cc2)[nH][nH]1 | 9 | 10 | -16 | 3952 | 2 | u
CCN1C(=O)/C(=C/C=C2\C=CN(CC)c3ccccc32)SC1=S | 3 | 13 | 16 | 6742 | 41* | -9
CCOC(=O)C(=O)NC(C)c1ccccc1 (stereo not drawn) | 16 | -7 | 1 | 4953 | -2 | -6
Cc1cccc(C)c1NC(=O)CN1CCN(C(=O)CNC(=O)Cc2cccc3ccccc23)CC1 | x | 3 | -1 | 4033 | 0 | 6
Cc1cccc(C(=O)Nc2ccccc2NC(=O)c2cccc(C)c2)c1 | 17 | 3 | 1 | 3471 | -3 | 7
Cc1ccc2c(c1)N(CC(=O)c1cccc(Cl)c1)C(=O)C(C)O2 (stereo not drawn) | 37 | 13 | -4 | 23986* | -2 | -2
Cc1csc(SCC(=O)Nc2ccc(Cl)cn2)n1 | 22 | -27 | 1 | 4502 | 0 | -4
CCCC(=O)Nc1nn(CCC)c2nc3ccccc3cc12 | 3 | 0 | -3 | 21458* | -1 | -4
Cc1cc(C(=O)NC(=S)Nc2cccc(NC(=O)C(C)C)c2)ccc1[N+](=O)[O-] | 38 | 7 | -1 | 1930 | -1 | -6
O=c1[nH]cnc(CN2CCCCC2)c1O | x | 5 | 4 | 4404 | 0 | 10
CN1C(=O)CC(NNC(=O)c2ccc(Cl)cc2)C1=O (stereo not drawn) | 11 | -4 | -3 | 22298* | -9 | -10
Cc1ccc(NCCC(=O)c2cccc([N+](=O)[O-])c2)cc1 | 12 | -7 | -3 | 10591 | 0 | 2
SMILES | DUSP3 inh | MazEF act | Anthrax LF prot | Autofluor counter | BoNT-A LC inh2 | BoNT F protease
O=C(CSCc1ccccc1Cl)Nc1ccc2c(c1)OCCO2 | 18 | 7 | -3 | 20949* | u | 6
CC1(C)c2ccccc2N2CCC(=O)NC21/C=C/c1ccco1 (stereo not drawn) | 7 | 106* | x | x | x | x
CCOC(=O)C(C(=O)OCC)=C1OC(=O)c2ccccc21 | 15 | 0 | -2 | 23965* | 0 | -1
Cc1cc(NC(=O)C2CC(c3ccc(F)cc3)=NO2)n(-c2ccccc2)n1 (stereo not drawn) | 50* | 21 | -2 | 5736 | 0 | -5
COC(=O)C1=C(C)NC(C)=C(C(=O)OC)C1c1cn(-c2ccccc2)nc1-c1ccco1 | 3 | 5 | -2 | 16749* | -2 | -5
CCOC(=O)C1CCN(C(=O)Nc2ccc3nc(-c4ccco4)c(-c4ccco4)nc3c2)CC1 | 56* | 11 | 14 | 2814 | 16 | -16
CN(CC(=O)Nc1ccc(C#N)cc1)Cc1ccc(Cl)cc1Cl | 26 | 3 | -1 | 22298* | -1 | -1
CCOC(=O)N1CCC(NC(=O)CCCC(=O)O)CC1 | 5 | -5 | -3 | 5938 | -1 | -4
O=C(O)c1ccc(NCc2nc3cc4ccccc4cc3[nH]2)cc1 | x | 9 | -1 | 3892 | 0 | -8
CCCCS(=O)(=O)c1sc2nc3c(cc2c1N)CCCC3 | -4 | -14 | -2 | 9471 | 0 | -1
COc1ccccc1N1CC(C(=O)Nc2ccc3c(c2)OCO3)CC1=O (stereo not drawn) | 6 | 15 | -1 | 4100 | -1 | 4
O=C(Nc1ccc(N2CCOCC2)cc1)Nc1ccc(Cl)c(Cl)c1 | 12 | -3 | -8 | 17169* | -4 | -8
Nc1c(N(CCC2=CCCCC2)C(=O)COc2ccc([N+](=O)[O-])cc2)c(=O)[nH]c(=O)n1Cc1ccccc1 | x | -7 | -5 | 3861 | 0 | -4
CCSc1nnc(NC(=O)c2cccs2)s1 | 2 | 2 | 2 | 22159* | 1 | 0
Cc1ccc(C2SCC(=O)Nc3c2c(=O)[nH]n3C2CCOC(C)(C)C2)cc1 (stereo not drawn) | 5 | 10 | -4 | 4845 | 0 | -6
O=C(O)CCc1ccc(-c2cccs2)n1Cc1ccco1 | 8 | -9 | 3 | 4476 | 4 | 26
Cc1ccc(NC(=O)N/C=C/c2ccco2)cc1 | -8 | -1 | -1 | 22171* | 1 | 4
COc1ccc(/C=C2\C(=O)NCC(=O)N2C)cc1 | 18 | -21 | 34* | 6212 | 5 | 88*
O=C(c1ccc(Oc2ccccc2)cc1)c1nc2c(n1O)CCCC2 | 4 | -3 | -1 | 23776* | u | -5
Cc1cc2c(c(=O)n1CCN(C)C)C(c1ccccc1Br)C(C#N)=C(N)O2 (stereo not drawn) | 12 | -1 | 1 | 2709 | 0 | 1
O=C(NC1CCCCC1)c1ccc(CNc2nc(=S)[nH]c3ccccc23)cc1 | 22 | 5 | 1 | 3305 | -1 | 0

Screening data from PubChem BioAssay.
